The list is not random: actives were taken first. Their share in the collection is about 9.8%.
HPGD block – qHTS Assay for Inhibitors of HPGD (15-Hydroxyprostaglandin Dehydrogenase). actives 4.3% (n = 150,000). 15-hydroxyprostaglandin dehydrogenase [NAD(+)] (Homo sapiens), P15428. Potency, µM, hits mostly inhibitors. purified HPGD, NADH fluorescence kinetic, PGE2 substrate. AID 894, 2007
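20 nM HPGD preincubated 15 min at room temperature with compound in 50 mM Tris-HCl pH 8, 0.01% Tween 20. Started with 1 mM NAD+ and 30 uM prostaglandin E2; NADH fluorescence (360/450 nm) read 5 times over 30-s intervals, last minus first.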
ALDH1A1 inh – qHTS Assay for Inhibitors of Aldehyde Dehydrogenase 1 (ALDH1A1). Potency, µM (series often up to 75.3 µM), most hits filed as inhibitors. actives 7.3% (n = 220,000). Purified ALDH1A1, NADH fluorescence, propionaldehyde substrate. Aldehyde dehydrogenase 1A1 (Homo sapiens), P00352
HTT ATP protect – qHTS Multiplex Assay to Identify Dual Action Probes in a Cell Model of Huntington: Cytoprotection (ATP) | PC12 HTT-Q103 induced, cytoprotection, ATP luminescence, 40 h | Potency, µM (series often up to 56.4 µM), actives largely listed as activators | actives 0.14% (n = 230,000); active means well fitted curve in the direction sought with a large enough effect; inconclusive means small, poorly fitted or top-dose-only effect, or another doubt; inactive means no such curve, though single readings can be large; an effect the other way counts as inactive or inconclusive; further: nearly all actives have a fitted effect of over 45% in size
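Rat PC12, Q103 Htt exon1-GFP fusion, ecdysone promoter; tebufenozide inducer 100 nM final; compound titration; qHTS, 1500 cells/well; ATPlite luminescent read.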
CBFb RUNX1 block – qHTS Assay for Compounds Blocking the Interaction Between CBF-beta and RUNX1 for the Treatment of Acute Myeloid Leukemia; Potency, µM (top dose mostly 59.8 µM), actives largely listed as inhibitors; 230,000 tested, under 10 active; AlphaScreen CBFb-His/RUNX1-biotin binding, biochemical; Runt-related transcription factor 1 (Homo sapiens) + Core-binding factor subunit beta …; active means well fitted curve in the direction sought with a large enough effect; inconclusive means small, poorly fitted or top-dose-only effect, or another doubt; inactive means no such curve, though single readings can be large; an effect the other way counts as inactive or inconclusive
Target sequence (Q01196 whole entry, looked up): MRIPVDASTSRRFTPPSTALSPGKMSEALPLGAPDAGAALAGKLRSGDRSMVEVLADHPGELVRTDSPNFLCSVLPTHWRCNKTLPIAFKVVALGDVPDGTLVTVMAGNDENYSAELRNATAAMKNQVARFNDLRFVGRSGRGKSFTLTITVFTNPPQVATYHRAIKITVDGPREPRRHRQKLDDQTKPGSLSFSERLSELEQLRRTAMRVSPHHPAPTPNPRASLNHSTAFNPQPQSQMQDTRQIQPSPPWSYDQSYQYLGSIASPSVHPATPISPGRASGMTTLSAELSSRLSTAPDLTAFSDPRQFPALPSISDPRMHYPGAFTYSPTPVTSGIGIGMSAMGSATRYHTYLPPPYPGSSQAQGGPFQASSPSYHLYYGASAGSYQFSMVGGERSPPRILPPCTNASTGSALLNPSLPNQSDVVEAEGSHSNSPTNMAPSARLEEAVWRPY
Target sequence (Q13951 whole entry, looked up): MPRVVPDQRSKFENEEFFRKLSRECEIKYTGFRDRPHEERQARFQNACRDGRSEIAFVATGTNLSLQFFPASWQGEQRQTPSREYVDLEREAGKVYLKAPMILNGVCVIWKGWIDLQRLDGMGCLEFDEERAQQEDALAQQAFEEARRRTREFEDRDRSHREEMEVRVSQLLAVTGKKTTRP
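Compounds were screened at multiple concentrations against a preformed CBF-beta(His)/RUNX1(biotin) complex (30 nM of each) for 15 min at room temperature, followed by 90 min with nickel and streptavidin beads and AlphaScreen reading.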
HttQ103 aggreg – qHTS Multiplex Assay to Identify Dual Action Probes in a Cell Model of Huntington: Aggregate Formation (GFP); actives 1.1% (n = 220,000); PC12 HttQ103-GFP aggregates, Acumen cytometry, 40 h; Potency, µM (series often up to 46.1 µM), usual class: inhibitors; active means well fitted curve in the direction sought with a large enough effect; inconclusive means small, poorly fitted or top-dose-only effect, or another doubt; inactive means no such curve, though single readings can be large; an effect the other way counts as inactive or inconclusive; further: nearly all actives have a fitted effect of over 60% in size
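Ecdysone-promoter PC12 model expressing HTT exon 1 Q103 fused to GFP, induced by tebufenozide at 100 nM final. Compounds titrated; aggregates sized 1–25 µm scored on a 488 nm laser cytometer.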
JMJD2E inh – qHTS Assay for Inhibitors of Human Jumonji Domain Containing 2E (JMJD2E); Potency, µM (top dose mostly 57.1 µM), actives largely listed as inhibitors; actives 1.6% (n = 230,000); JMJD2E catalytic domain, FDH-coupled NADH fluorescence (FDH is formaldehyde dehydrogenase); further: nearly all actives have a fitted effect of over 50% in size
Hits are given with their value; – = inactive; ? = inconclusive; · = no result shown; [ ] = remark or other dose. Unless noted, the call rests on the fitted dose curve; in most records, active means well fitted inhibition curve with a large enough effect (not every such curve was filed as active); inconclusive means small, poorly fitted or top-dose-only effect, or another doubt; inactive means no such curve, though single readings can be large or run the other way.

SMILES	HPGD block	ALDH1A1 inh	HTT ATP protect	CBFb RUNX1 block	HttQ103 aggreg	JMJD2E inh
Cc1ccc(N/C=C2\C(=O)C3(C)CCC2C3(C)C)cc1C (configuration not stated)	·	14µM	–	–	?	–
NC(=O)SCC(=O)Nc1cccc(Cl)c1	–	0.6µM	–	–	–	–
COc1cccc(-c2ccc3ncnc(N4CCN(C)CC4)c3c2)c1	·	–	–	·	·	·
COc1ccc(C(=O)NCC(=O)OCC(=O)NCCC2=CCCCC2)cc1	·	16µM	–	–	–	–
NS(=O)(=O)c1ccc(NC(=O)CSc2ncnc3ccccc23)cc1	·	–	8.9µM	–	–	–
CN(C)/C=C1/C=C(c2ccccc2)OC1=O	–	?	–	–	–[9.22 µM]	?
O=C1/C(=C/c2cccnc2)Oc2cc(OS(=O)(=O)c3ccccc3)ccc21	?	3.2µM	–	–	–	–
CN(C)S(=O)(=O)c1ccc(C(=O)Nc2nc(-c3cccs3)cs2)cc1	?	–	–	–	–	?
O=C(Nc1ccc(F)cc1)c1cc(S(=O)(=O)N2CCCCC2)cs1	–	–	–	–	10µM	–
Cc1nc2ccccc2nc(C)c1=NO	–	22µM	–	–	–	?
CN1CCN(C2=Cc3ccccc3Sc3cc(F)c(F)cc32)CC1	25.1µM	–	–[10 µM]	–	20µM	–
COCCNC(=O)/C(C#N)=C/c1ccccc1Br	·	–	–	–	–	–
CCCCN(CC)CCNC(=O)c1cc2c(C)nc3ccccc3c2o1	–	–	–	–	–	–
CN(C)c1ccc(C2(c3ccc(N(C)C)cc3)OC(=O)c3cc(N(C)C)ccc32)cc1	?	?	–	·	·	·
CC[C@H](C)[C@H](NC(=O)[C@H](CCC(=O)O)NC(=O)[C@H](C)NC(=O)[C@@H](NC(=O)[C@H](Cc1cnc[nH]1)NC(=O)[C@@H](NC(=O)[C@H](CCC(=O)O)NC(=O)[C@H](C)NC(=O)[C@@H](NC(=O)[C@H](CC(C)C)NC(=O)[C@H](Cc1cnc[nH]1)NC(=O)[C@H](Cc1cnc[nH]1)NC(=O)[C@H](CC(C)C)NC(=O)[C@H](Cc1c[nH]c2ccccc12)NC(=O)[C@H](Cc1ccccc1)NC(=O)[C@H](CCCNC(=N)N)NC(=O)[C@H](CCCNC(=N)N)NC(=O)[C@H](CCCNC(=N)N)NC(=O)[C@H](CC(C)C)NC(=O)[C@H](CC(=O)O)NC(=O)[C@H](CCC(N)=O)NC(=O)[C@@H](NC(=O)[C@H](CO)NC(=O)[C@H](CCCCN)NC(=O)CNC(=O)[C@H](CCCCN)NC(=O)[C@H](CC(=O)O)NC(=O)[C@H](Cc1cnc[nH]1)NC(=O)[C@H](CC(C)C)NC(=O)[C@H](CC(C)C)NC(=O)[C@H](CCC(N)=O)NC(=O)[C@@H](NC(=O)[C@H](CCC(=O)O)NC(=O)[C@H](CO)NC(=O)[C@@H](NC(=O)[C@H](C)N)C(C)C)[C@@H](C)CC)[C@@H](C)CC)[C@@H](C)CC)[C@@H](C)CC)[C@@H](C)O)C(=O)O	·	·	·	–	·	·
CCn1c(C(=O)N2CCCC(C(=O)NCCc3ccc(C)cc3)C2)cc2sccc21 (configuration not stated)	–	32µM	–	–	–	–
CCCCOC(=O)c1ccc(NC(=S)NC(=O)c2c(Cl)cnn2C)cc1	–	?	–	–	–	–
CCN(CCO)C(=O)C12CCC(C)(C(=O)C1)C2(C)C (configuration not stated)	–	–	–[0.074 µM]	–	–	–
CCn1c2ccc(/C(C)=N\O)cc2c2cc(/C(C)=N\O)ccc21	2.8µM	–	–	–	?	?
O=C(NC(=S)Nc1ccc(S(=O)(=O)N2CCCC2)cc1)C1CC1	·	20µM	–	–	–	–
C[C@@H](NC(=O)c1nc[nH]c1C(=O)N[C@@H](Cc1ccccc1)C(=O)OCc1ccccc1)c1ccccc1	·	–	–[10 µM]	–	–[9.22 µM]	–
CCOC(=O)CN(C(=O)CSc1nnc(CNc2ccc(C)cc2C)o1)c1ccccc1	–	?	–	–	–	–
CCCOC(=O)/C(=C\C=C\c1ccco1)NC(=O)c1ccccc1	·	20µM	–	–	–	–
O=c1nc2n(c3sc4c(c13)CCC4)Cc1ccccc1-2	·	·	–[10 µM]	·	·	·
Cc1nnc(NC(=O)CSc2nnc(-c3ccco3)o2)s1	·	–	–	–	–	–
C/C=C1\COC(C(=O)NC)(C(F)(F)F)C=C1C=C1CCCCC1 (configuration not stated)	·	·	·	–	·	·
O=C(N/N=C/c1cc2c3c(c1O)CCCN3CCC2)c1ccccc1O	–	–	·	·	0.891µM	31.6µM
Cc1ccc(-c2nnc(OCC3CCCO3)c3ccccc23)cc1 (configuration not stated)	·	–	–[10 µM]	–	–[9.22 µM]	–
CC(C)NC(=O)c1cc(C(=O)c2cc(Cl)ccc2O)coc1=N	?	?	–	–	7.9µM	?
O=C(COc1ccccc1)Nc1cccc(-c2nnc(-c3ccccc3)o2)c1	4.5µM	–	–[0.074 µM]	–	–	?

High-throughput results deposited in PubChem BioAssay by National Center for Advancing Translational Sciences (NCATS).
